Test results taken from PubChem BioAssay AID1117319 (Southern Research Institute, 2015).
Where “and” joins values, the source holds several entries; their conditions need not be identical. Equal values may be shown once. Screen size: about 260,000 compounds; about 1,500 (0.58%) were called active. Inconclusive results (about 5%) are left out.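 Rule for the calls: active = inhibition above a set limit at one or more doses, reproduced on every date tested; inconclusive = results disagree between test dates, or hit never tested in dose response; inactive = the rest.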 These entries were drawn from the full list. Potency and affinity values are given separately.

What follows are compounds tested against Virion infectivity factor (Human immunodeficiency virus type 1 group M subtype B (isolate BH10)) + Virion infectivity factor (Human immunodeficiency virus type 1 group M subtype B (isolate BRU/LAI)) + Virion infectivity factor (Human immunodeficiency virus type 1 group M subtype B (isolate PCV12)) + Virion infectivity factor (Human immunodeficiency virus type 1 group M subtype B (isolate HXB2)) + DNA dC->dU-editing enzyme APOBEC-3G (Homo sapiens) (UniProt P69720+P69721+P69722+P69723+Q9HC16) (assay: HIV-1 Vif–A3G interaction blockers – biochemical, TR-FRET, GST-Vif 1-94, biotin-A3G peptide, dose response retest, primary screen (AID 1117319;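 note: Vif residues 1-94 fused to GST binding biotinylated APOBEC3G peptide 110-148; 0% = full assay without inhibitor and 100% = GST in place of GST-Vif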)). Conditions: TR-FRET GST-Vif / biotin-A3G peptide binding; stronger effect = higher value.

inhibition, inactive:
COc1cnc(-c2ccccn2)[nH]c1=O 2.61%, O=C(Cn1nnc(-c2ccccc2F)n1)NCc1ccco1 10.4%, COc1ccc(CCNS(=O)(=O)c2ccc(OC)cc2)cc1 -5.66%, Cc1[nH]c2ccc(Br)cc2c(=O)c1CN1CCCCCC1 -12.9%, CC1CCCN(S(=O)(=O)Cc2ccc(Cl)cc2)C1 (configuration not stated) 4.49%, COc1ccc(COc2ccsc2C(=O)Nc2ccc(Cl)cc2)cc1 -8.53%, Cc1ccc2cccc(O)c2[n+]1[O-] 18.8%, [O-][n+]1cccc2cccc(O)c21 -10.3%, C/C(=N\NC=O)c1ccncc1 -3.47%, COc1ccc(CC(=O)N(C)C2CCCCC2)cc1S(=O)(=O)N1CCOCC1 1.22%, COc1ccc2[nH]c(C)cc(=O)c2c1 -0.89%, COc1ccc2[nH]c3ccccc3c2c1 1.16%, COc1ccc2c(OC)cc(=O)n(C)c2c1 6.19%, Cc1ccc2c(C)c(C)c(=O)n(C)c2c1 -6.81%, COc1ccc2c(c1)c1ccccc1n2C 1.57%, Cc1cc(=O)n(C)c2ccccc12 -5.08%, Cc1ccc2c(c1)c1c(n2C)C(=O)CCC1 -2%, Cc1ccc(C)c2c1c1ccccc1n2C -3.59%, Cc1c(NC(=O)c2cc(-c3ccccc3)nc3ccccc23)c(=O)n(-c2ccccc2)n1C -2.43%, CC1=C(C(=O)OCc2ccccc2)C(c2ccccc2Br)NC(=O)N1 (configuration not stated) -2.14%, COc1ccccc1C(O)(c1ccccc1)C(CN1CCOCC1)c1ccccc1 (configuration not stated) 3.77%, COc1ccc(NC(=O)c2cc(-c3ccccc3)nc3c2c(C)nn3-c2ccccc2)c(OC)c1 1.03%, COC(=O)Cc1[nH]nc2c1C(C1C=CCCC1)C(C#N)=C(N)O2 (configuration not stated) 7.26%, COc1ccc(C2/C=C\CN(C(=O)C3CC3)[C@H](Cc3ccccc3)C(=O)N2Cc2ccc(F)cc2)cc1 (some centres not stated) 7.45%, CC1CCN(C(=O)CSc2nnc(-c3ccncc3)n2C)CC1 8.77%, COc1cc(OC)cc(C(=O)NC2CCN(CCCOc3ccccc3)CC2)c1 -2.34%, CCN(CC(=O)Nc1ccc(NC(C)=O)cc1)C(=O)c1ccc2ccccc2c1 8.12%, Nc1c(C(=O)CSc2nnc(-c3ccccc3F)o2)c(=O)[nH]c(=O)n1C1CC1 -9.99%, Cn1c2ccccc2c2c(=O)oc3ccccc3c21 -5.39%, CC(=O)n1c2ccccc2c2c1c1ccccc1n2C -6.7%, CCOc1ccccc1NC(=O)Nc1cccc(S(N)(=O)=O)c1 1.28%, O=C(/C=C/c1ccccc1)c1ccc2c(c1)OCO2 -5.81%, CCOc1ccc(-n2c(=O)c3c4c(sc3n(CC(=O)NCc3ccco3)c2=O)CCC4)cc1 -4.88%, Cc1sc2c(c1C)c(=O)n(-c1ccc(F)cc1)c(=O)n2CC(=O)NCc1ccco1 -4.06%, C=CC(=O)N1C/C(=C/c2ccccc2)C(=O)/C(=C\c2ccccc2)C1 6.41%, CCOC(=O)N1C/C(=C\c2ccccc2)C(=O)/C(=C/c2ccccc2)C1 1.34%, CC(C)CCNC(=O)C(=O)NCc1ccccc1 21.7%, COc1ccc(NC(=O)COC(=O)CCSc2ccccc2)cc1 -0.53%, COc1ccc(NC(=O)CCSc2ccc(F)cc2)cc1 29.9%, CC(=O)c1ccc(OCc2cc(C(=O)N3CCC[C@H]3CO)no2)cc1 1.22%, CCn1c(COc2ccc3c(c2)OCO3)nnc1SCC(=O)O -4.1%, CCn1c(COc2ccc3c(c2)OCO3)nnc1SCC(=O)c1ccccc1 9%, O=C(/C=C/c1ccccc1Cl)Nc1ccccc1 -7.35%, COCCOc1ccc(C(F)(F)F)cc1N 16.5%, Nc1cc(OCC(F)(F)F)cc(OCC(F)(F)F)c1 2.81%, C=CCSc1nc2c(c(=O)[nH]c(=O)n2C)n1Cc1ccc(C)cc1 1.91%, CN1c2ccsc2/C(=N/Nc2ccc(F)cc2)CS1(=O)=O 12.5%, CN(C)c1ccc(NC(=O)CSc2nc3ccccc3c(=O)n2CC2CCCO2)cc1 (configuration not stated) 1.51%, Cc1cc(NC(=O)CSc2nc3ccccc3c(=O)n2C2CCCC2)no1 3.03%, CCOC(=O)N1CCN(C(=O)CN(CC)S(=O)(=O)c2cc(C)ccc2OC)CC1 -2.01%, O=[N+]([O-])c1ccccc1Nc1ccccc1[N+](=O)[O-] -5.54%, CC(=O)Nc1ccc2c3c(ccc([N+](=O)[O-])c13)CC2 1.46%, COc1ccc(CCC(=O)N2CCCSC2=Nc2ccc(C(C)=O)cc2)cc1 11.6%, O=C1Cc2cc(O)ccc2O1 -1.58%, O=C(O)c1cccc2c1-c1ccc(Cl)cc1C2 -7.17%, Cc1cc2c(OCC(O)CN3CCCC3)cccc2[nH]1 (configuration not stated) 2.52%, O=C(CCCc1cccs1)Nc1nc2c(s1)CCCC2 12.6%, CCOC(=O)c1ccc(NS(=O)(=O)c2ccc3c(c2)oc(=O)n3C)cc1 69.3%, CCOC(=O)c1ccc(NS(=O)(=O)c2ccc3[nH]c(=O)[nH]c3c2)cc1 5%, Cc1[nH]ccc(=O)c1OCc1ccccc1 6.47%, O=C(O)c1cc(OCc2ccccc2)cc(OCc2ccccc2)c1 1.18%, CCOc1cc(/C=C2/SC(=S)N(Cc3ccccc3)C2=O)ccc1O 6.48%, Cc1ccc(NC(=O)CSc2nnc(CNC(=O)c3ccco3)n2C)cc1C -4.15%, O=C(COC(=O)C1CC2CCCC(C1)C2=O)NNC(=O)c1ccccc1Br (configuration not stated) -2.58%, COC(=O)[C@]1(C)N[C@H](CN(C)S(=O)(=O)c2ccc(C(C)(C)C)cc2)[C@@H]2C(=O)N(C)C(=O)[C@@H]21 3.98%, O=C1/C(=C/c2cccs2)SC(=S)N1C1CCS(=O)(=O)C1 (configuration not stated) 0.42%, Cc1ccc(C(=O)N/C(=C/c2ccco2)C(=O)NC2CCS(=O)(=O)C2)cc1 (configuration not stated) -1.97%, O=C1/C(=C/c2ccccc2)SC(=S)N1C1CCS(=O)(=O)C1 (configuration not stated) -6.69%, Cc1ccc(/C=C2\SC(=S)N(C3CCS(=O)(=O)C3)C2=O)cc1 (configuration not stated) 6.18%, Cc1ccc(/C=C2\SC(=S)N(C3CCS(=O)(=O)C3)C2=O)o1 (configuration not stated) -0.73%, Cc1cc(C)n(/N=C/c2ccco2)c(=O)c1C#N 11.3%, CC1c2ccccc2N(NC(=O)Cc2ccccc2)C1C (configuration not stated) 1.5%, CC(=O)c1ccc(N2CCN(C(=O)c3ccc(OCc4c(C)noc4C)cc3)CC2)cc1 -23.2%, CCn1c(SCC(=O)NNC(=O)Cc2ccccc2)nnc1-c1ccccc1 6.74%, CNc1ccc(OC)cc1-n1cnc(-c2ccc([N+](=O)[O-])cc2)c1 -2.92%, O=C(NCc1ccccn1)/C(=N/O)c1ccccc1 1.42%, O=C(NCc1ccccn1)C(=O)NCc1ccccn1 5.11%, Cn1nc(C(C)(C)C)cc1C(=O)NCc1ccc2c(c1)OCO2 5.42%, O=C(O)c1cccc(-n2cccc2/C=C2/NC(=O)N(c3ccc(Cl)cc3)C2=O)c1 -7.27%, O=C(O)c1ccc(COc2ccc3ccccc3c2/C=C2/NC(=O)N(c3ccccc3)C2=O)cc1 24.9%, N#C/C(=C/c1cccn1-c1cccc(C(=O)O)c1)c1ccc(F)cc1 0.42%, O=C1N/C(=C/c2cccn2-c2ccccc2)C(=O)N1Cc1ccccc1F 0%, O=C(O)c1ccc(COc2ccccc2/C=C2/NC(=O)N(c3cccc(Cl)c3)C2=O)cc1 32.2%, N#CC(C#N)=Cc1cccn1-c1ccc(S(N)(=O)=O)cc1 -2.79%, Cc1c(C(=O)O)cccc1-c1ccc(/C=C2/NC(=O)N(c3ccccc3)C2=O)o1 18.3%, O=C(O)c1cc(-c2ccc(/C=C3\NC(=O)N(c4ccccc4)C3=O)o2)ccc1Cl 25.2%, Cn1c(C(=O)NCc2cccs2)cc2oc3ccccc3c21 2.73%, O=C(NC1(C(F)(F)F)NC(=O)N(CC2CCCCC2)C1=O)c1ccco1 (configuration not stated) 9.27%, CCN(C(=O)c1cn(C)c(=O)c2ccccc12)c1ccccc1F -11.6%, Cn1cc(CCNCc2cn[nH]c2-c2ccc(-c3ccccc3)cc2)cn1 -3.24%, CC(C)Cc1cc(C(=O)O)c2ccccc2n1 5.6%, CCn1c(Cc2ccccc2)nnc1SCC(=O)Nc1ccc(C)cc1 -8.39%, CC(C)c1ccc(NC(=O)Cc2cn(C)c3ccccc23)cc1 4.75%, CCc1ccccc1NC(=O)Cc1cn(C)c2ccccc12 -13.9%, Cc1ccc(-c2nnn(CC(=O)N(c3ccccc3)C(C(=O)NC3CCCC3)c3ccco3)n2)o1 (configuration not stated) -1.78% and -5.18%, Cc1ccc(N(C(=O)Cn2nnc(-c3ccc(C)o3)n2)C(C(=O)NC2CCCC2)c2ccco2)cc1 (configuration not stated) 1.99% and -5.57%, COCCN(Cc1ccc(C)c(Br)c1)C(=O)Cn1cnc(S(=O)(=O)N2CCCC2)c1 27.4%
